About 79,000 compounds went through this panel and 15% of them were active in at least one assay; those are over-represented in the sample as a whole. A number with no mark means an inactive call. Calls of active or inactive are those of the source. Cut-off read from the data, not from the text of the source: active = growth inhibition above about 70%; inactive = the rest.
How the values were obtained:
[1] = NCI Yeast Anticancer Drug Screen. Data for the rad52 strain (AID 147);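 note: 0% = growth of vehicle-treated control cultures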; settings: S. cerevisiae rad52 mutant growth inhibition, active compounds read high
Method in brief: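 Genetically altered yeast (DNA damage repair defect) treated with compound; inhibition calculated relative to vehicle.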

[2] = NCI Yeast Anticancer Drug Screen. Data for the rad50EPP+ strain (AID 151);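 note: 0% = growth of vehicle-treated control cultures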; settings: S. cerevisiae rad50 mutant strain, active compounds read high
Method in brief: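 Strain rad50EPP+; compound exposure; % growth inhibition vs vehicle.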

[3] = NCI Yeast Anticancer Drug Screen. Data for the mgt1 strain (AID 153); settings: S. cerevisiae mgt1 mutant growth inhibition, active compounds read high
Method in brief: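 Read-out: yeast growth inhibition vs vehicle control. Strain mgt1, drawn from a panel altered in DNA damage repair or cell cycle control.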

[4] = NCI Yeast Anticancer Drug Screen. Data for the rad50 strain (AID 155);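 note: 0% = growth of vehicle-only cultures of the same strain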; settings: S. cerevisiae rad50 strain growth inhibition, active compounds read high
Method in brief: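 Inhibition values express reduced yeast growth in compound-treated cultures relative to vehicle-treated controls.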

[5] = NCI Yeast Anticancer Drug Screen. Data for the mec2-1 strain (AID 157); settings: S. cerevisiae mec2-1 strain, active compounds read high
Method in brief: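 Cells of the genetically defined mec2-1 yeast strain are incubated with test compound. Inhibition of growth is calculated against vehicle-treated controls.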

[6] = NCI Yeast Anticancer Drug Screen. Data for the rad14 strain (AID 159);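 note: 0% = growth of vehicle-treated control cultures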; settings: S. cerevisiae rad14 strain growth inhibition, active compounds read high
Method in brief: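 A mutant yeast strain defective in DNA damage repair is treated with compound; inhibition of its growth is scored against untreated, vehicle-exposed cultures.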

[7] = NCI Yeast Anticancer Drug Screen. Data for the sgs1 mgt1 strain (AID 161);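 note: 0% = growth of cultures given vehicle only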; settings: S. cerevisiae sgs1 mgt1 strain, active compounds read high
Method in brief: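 Mutant yeast exposed to compound; growth scored against vehicle-only wells.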

[8] = NCI Yeast Anticancer Drug Screen. Data for the CLN2oe strain (AID 163);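 note: 0% = growth of vehicle-only control cultures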; settings: S. cerevisiae CLN2oe strain, active compounds read high
Method in brief: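 Strain altered in cell-cycle control, incubated with compound; growth compared to solvent-treated controls.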

[9] = NCI Yeast Anticancer Drug Screen. Data for the cln2 rad14 strain (AID 165);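 note: 0% = growth equal to vehicle treated cultures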; settings: S. cerevisiae cln2 rad14 strain, active compounds read high
Method in brief: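 The screen exposed genetically defined yeast (cln2 rad14) to test compounds and scored growth inhibition relative to vehicle-treated controls.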

[10] = NCI Yeast Anticancer Drug Screen. Data for the bub3 strain (AID 167); settings: S. cerevisiae bub3 mutant strain, active compounds read high
Method in brief: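 Steps: expose the mutant yeast strain to compound; grow alongside vehicle-treated cultures; measure growth; express inhibition against the vehicle cultures.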

[11] = NCI Yeast Anticancer Drug Screen. Data for the wt2 strain (AID 169);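 note: 0% = growth of vehicle-treated yeast cultures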; settings: S. cerevisiae wt2 strain growth inhibition, active compounds read high
Method in brief: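 Steps: yeast strain treated with compound; growth recorded; inhibition calculated relative to cultures given vehicle alone.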

[12] = NCI Yeast Anticancer Drug Screen. Data for the mlh1 strain (AID 171);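 note: 0% = growth of vehicle-treated control cultures of the same strain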; settings: S. cerevisiae mlh1 strain growth inhibition, active compounds read high
Method in brief: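 Yeast screen: mutant strain plus compound, growth scored against vehicle control wells.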

[13] = NCI Yeast Anticancer Drug Screen. Data for the mlh1 rad18 strain (AID 175); settings: S. cerevisiae mlh1 rad18 strain growth inhibition, active compounds read high
Method in brief: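 Compound-treated yeast growth, normalised to vehicle controls. Strain bears defined DNA repair mutations.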

[14] = NCI Yeast Anticancer Drug Screen. Data for the rad18 strain (AID 177); settings: S. cerevisiae rad18 mutant growth inhibition, active compounds read high
Method in brief: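 Inhibition values reflect reduced yeast growth compared with vehicle-treated controls, using a strain engineered with a DNA damage repair defect.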

[15] = at 5.0 µM (retest, dose inferred, filed as 0.5)
[16] = at 50.0 µM (retest, dose inferred, filed as 5.0)

`O=C(/C=C/c1cccc(Br)c1)c1ccc(Cl)cc1` showed a growth inhibition ([1]; at 1.2 µM) of -26%, a growth inhibition ([1]; at 3.7 µM) of -14% and a growth inhibition ([1]; at 11.0 µM) of -6%. The growth inhibition ([1]; at 33.0 µM) was 28%, the growth inhibition ([1]; at 100.0 µM) was 76% (active) and the growth inhibition ([2]; at 1.2 µM) was -62%. It also gave a growth inhibition ([2]; at 3.7 µM) of -22%, a growth inhibition ([2]; at 11.0 µM) of -25% and a growth inhibition ([2]; at 33.0 µM) of -13%. For the same compound, the growth inhibition ([2]; at 100.0 µM) was 2%, the growth inhibition ([3]; at 1.2 µM) was -40% and the growth inhibition ([3]; at 3.7 µM) was -36%. For the same compound, the growth inhibition ([3]; at 11.0 µM) was -13%, the growth inhibition ([3]; at 33.0 µM) was 32% and the growth inhibition ([3]; at 100.0 µM) was 70% (active). It also gave a growth inhibition ([4]; at 1.2 µM) of -9%, a growth inhibition ([4]; at 3.7 µM) of 0% and a growth inhibition [4, 15] of 35%. For the same compound, the growth inhibition ([4]; at 11.0 µM) was 27%, the growth inhibition ([4]; at 33.0 µM) was 66% and the growth inhibition [4, 16] was 47%. The growth inhibition ([4]; at 50.0 µM) was 81.9% (active), the growth inhibition ([4]; at 100.0 µM) was 82% (active) and the growth inhibition ([5]; at 1.2 µM) was -65%. For the same compound, the growth inhibition ([5]; at 3.7 µM) was -68%, the growth inhibition [5, 15] was 32% and the growth inhibition ([5]; at 11.0 µM) was -51%. The growth inhibition ([5]; at 33.0 µM) was -18%, the growth inhibition [5, 16] was 47% and the growth inhibition ([5]; at 50.0 µM) was 73% (active). It also gave a growth inhibition ([5]; at 100.0 µM) of 53%, a growth inhibition ([6]; at 1.2 µM) of -67% and a growth inhibition ([6]; at 3.7 µM) of -46%. For the same compound, the growth inhibition ([6]; at 11.0 µM) was -49%, the growth inhibition ([6]; at 33.0 µM) was -15% and the growth inhibition ([6]; at 100.0 µM) was 46%. It also gave a growth inhibition [7, 15] of 4%, a growth inhibition [7, 16] of 60% and a growth inhibition ([8]; at 1.2 µM) of -17%. It also gave a growth inhibition ([8]; at 3.7 µM) of -19%, a growth inhibition ([8]; at 11.0 µM) of -13% and a growth inhibition ([8]; at 33.0 µM) of -12%. The growth inhibition ([8]; at 100.0 µM) was 36%, the growth inhibition [9, 15] was 46% and the growth inhibition [9, 16] was 48%. The growth inhibition ([10]; at 1.2 µM) was -16%, the growth inhibition ([10]; at 3.7 µM) was -7% and the growth inhibition [10, 15] was 52%. For the same compound, the growth inhibition ([10]; at 11.0 µM) was 38%, the growth inhibition ([10]; at 33.0 µM) was 57% and the growth inhibition [10, 16] was 84% (active). The growth inhibition ([10]; at 100.0 µM) was 82% (active), the growth inhibition ([11]; at 1.2 µM) was -31% and the growth inhibition ([11]; at 3.7 µM) was -28%. The growth inhibition ([11]; at 11.0 µM) was -19%, the growth inhibition ([11]; at 33.0 µM) was 20% and the growth inhibition ([11]; at 100.0 µM) was 72% (active). It also gave a growth inhibition ([12]; at 1.2 µM) of -30%, a growth inhibition ([12]; at 3.7 µM) of -19% and a growth inhibition ([12]; at 11.0 µM) of -7%. For the same compound, the growth inhibition ([12]; at 33.0 µM) was 19%, the growth inhibition ([12]; at 100.0 µM) was 76% (active) and the growth inhibition [13, 15] was 26%. For the same compound, the growth inhibition [13, 16] was 56%, the growth inhibition ([13]; at 50.0 µM) was 75.3% (active) and the growth inhibition ([14]; at 1.2 µM) was -37%. For the same compound, the growth inhibition ([14]; at 3.7 µM) was -13%, the growth inhibition ([14]; at 11.0 µM) was 30% and the growth inhibition ([14]; at 33.0 µM) was 61%. The growth inhibition ([14]; at 100.0 µM) was 84% (active).
Compound `Cc1cc(O)c2c(c1O)C(=O)C13C(=C2O)C(=O)C2C(O)C1C1C(O)C3C(=O)C3=C(O)c4c(O)cc(C)c(O)c4C(=O)C321` (stereo not drawn) has a growth inhibition ([1]; at 1.2 µM) of 28%, a growth inhibition ([1]; at 3.7 µM) of 39% and a growth inhibition ([1]; at 11.0 µM) of 58%. The growth inhibition ([1]; at 33.0 µM) was 89% (active), the growth inhibition ([1]; at 100.0 µM) was 90% (active) and the growth inhibition ([2]; at 1.2 µM) was 4%. It also gave a growth inhibition ([2]; at 3.7 µM) of 3%, a growth inhibition ([2]; at 11.0 µM) of -4% and a growth inhibition ([2]; at 33.0 µM) of 1%. For the same compound, the growth inhibition ([2]; at 100.0 µM) was -38%, the growth inhibition ([3]; at 1.2 µM) was 5% and the growth inhibition ([3]; at 3.7 µM) was 26%. The growth inhibition ([3]; at 11.0 µM) was 61%, the growth inhibition ([3]; at 33.0 µM) was 86% (active) and the growth inhibition ([3]; at 100.0 µM) was 82% (active). The growth inhibition ([4]; at 1.2 µM) was 29%, the growth inhibition ([4]; at 3.7 µM) was 37% and the growth inhibition [4, 15] was 12%. For the same compound, the growth inhibition ([4]; at 11.0 µM) was 51%, the growth inhibition ([4]; at 33.0 µM) was 79% (active) and the growth inhibition [4, 16] was 84% (active). The growth inhibition ([4]; at 50.0 µM) was 77.3% (active), the growth inhibition ([4]; at 100.0 µM) was 80% (active) and the growth inhibition ([5]; at 1.2 µM) was 19%. For the same compound, the growth inhibition ([5]; at 3.7 µM) was 34%, the growth inhibition [5, 15] was 75% (active) and the growth inhibition ([5]; at 11.0 µM) was 76% (active). The growth inhibition ([5]; at 33.0 µM) was 86% (active), the growth inhibition [5, 16] was 93% (active) and the growth inhibition ([5]; at 50.0 µM) was 85.3% (active). For the same compound, the growth inhibition ([5]; at 100.0 µM) was 83% (active), the growth inhibition ([6]; at 1.2 µM) was -6% and the growth inhibition ([6]; at 3.7 µM) was 9%. For the same compound, the growth inhibition ([6]; at 11.0 µM) was 52%, the growth inhibition ([6]; at 33.0 µM) was 77% (active) and the growth inhibition ([6]; at 100.0 µM) was 80% (active). The growth inhibition [7, 15] was 37%, the growth inhibition [7, 16] was 86% (active) and the growth inhibition ([7]; at 50.0 µM) was 79.2% (active). The growth inhibition ([8]; at 1.2 µM) was 18%, the growth inhibition ([8]; at 3.7 µM) was 17% and the growth inhibition ([8]; at 11.0 µM) was 84% (active). For the same compound, the growth inhibition ([8]; at 33.0 µM) was 91% (active), the growth inhibition ([8]; at 100.0 µM) was 83% (active) and the growth inhibition [9, 15] was 28%. The growth inhibition [9, 16] was 91% (active), the growth inhibition ([9]; at 50.0 µM) was 29.8% and the growth inhibition ([10]; at 1.2 µM) was -5%. For the same compound, the growth inhibition ([10]; at 3.7 µM) was 4%, the growth inhibition [10, 15] was 59% and the growth inhibition ([10]; at 11.0 µM) was 27%. For the same compound, the growth inhibition ([10]; at 33.0 µM) was 82% (active), the growth inhibition [10, 16] was 87% (active) and the growth inhibition ([10]; at 50.0 µM) was 77% (active). For the same compound, the growth inhibition ([10]; at 100.0 µM) was 84% (active), the growth inhibition ([11]; at 1.2 µM) was 12% and the growth inhibition ([11]; at 3.7 µM) was 26%. The growth inhibition ([11]; at 11.0 µM) was 52%, the growth inhibition ([11]; at 33.0 µM) was 87% (active) and the growth inhibition ([11]; at 100.0 µM) was 85% (active). It also gave a growth inhibition ([12]; at 1.2 µM) of 18%, a growth inhibition ([12]; at 3.7 µM) of 15% and a growth inhibition ([12]; at 11.0 µM) of 43%. For the same compound, the growth inhibition ([12]; at 33.0 µM) was 79% (active), the growth inhibition ([12]; at 100.0 µM) was 83% (active) and the growth inhibition [13, 15] was 58%. The growth inhibition [13, 16] was 86% (active), the growth inhibition ([13]; at 50.0 µM) was 63.4% and the growth inhibition ([14]; at 1.2 µM) was -3%. For the same compound, the growth inhibition ([14]; at 3.7 µM) was -4%, the growth inhibition ([14]; at 11.0 µM) was 15% and the growth inhibition ([14]; at 33.0 µM) was 73% (active). The growth inhibition ([14]; at 100.0 µM) was 84% (active).

Source: PubChem BioAssay (NCI)
